# Screening data deposited in PubChem by National Center for Advancing Translational Sciences (NCATS).
# PNC assembly inh: inhibitors of perinucleolar compartment assembly | PC3M PTB-GFP, PNC prevalence imaging, 16 h; hits give low values | activity change (PNC), negative = inhibition, % at 10 µM | actives 3.1% (n = 140,000) | AID 2417;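 active = readout at or below -70, meaning at least 70% loss of cells showing the perinucleolar compartment, a nuclear body marking cancer cells; inconclusive = readout between -30 and a set limit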;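 also: plate controls were DMSO wells for no effect and camptothecin positive control wells for full effect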
#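 Compounds are pinned in duplicate onto adhered PC3M cells stably expressing GFP-tagged PTB and incubated 16 h at 37 C. Cells are then fixed, nuclei stained with Hoechst, and PNC-positive cells counted.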
# KinaseGlo FLuc: counter-screen: inhibitors of Kinase-Glo firefly luciferase; Q27757; Kinase-Glo luciferase, ATP luminescence, 8 min; Potency, µM (doses to about 38.3 µM), for inactives: top-dose activity change, negative = inhibition, usual class: inhibitors; actives 0.28% (n = 200,000); AID 1379; active = well fitted inhibition curve with a large enough effect; inconclusive = small, poorly fitted or top-dose-only effect; also: potency is read from the fitted curve at half-maximal effect; nearly all actives have a fitted effect of over 60% in size
#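 Compounds were added to a substrate mix at pH 7.2 (50 mM imidazole, 10 uM ATP, within the enzyme's linear range), followed by Kinase-Glo detection reagent; luminescence was measured after 8 minutes at ambient temperature.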
# Lamin A splicing: modulators of lamin A splicing | HeLa LMNA splicing GFP/RFP minigene ratio, 48 h | Potency, µM (titrated, usually from 46.1 µM), for inactives: top-dose ratio change, negative = inhibition, most hits filed as inhibitors | actives 0.01% (n = 200,000); active = well fitted inhibition curve with a large enough effect in the signal ratio, with a control signal flat, not every such curve was filed as active; inconclusive = small, poorly fitted or top-dose-only effect, or effect the other way, or a change in a side signal; the % refers to the signal ratio; also: potency is read from the fitted curve at half-maximal effect
#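 Read-out is the ratio of GFP to DsRed2 object intensity, acquired by 488 nm laser-scanning cytometry on HeLa lamin A-EGFP minigene reporter cells. Compound incubation 48 hrs at 37 °C in Opti-MEM with 2% FBS; DMSO 0.5% final.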
# ALDH1A1 inh: blocks purified human ALDH1A1 activity | P00352 | Potency, µM (titrated, usually from 75.3 µM), for the others: top-dose activity, negative = inhibition, hits mostly inhibitors | actives 7.3% (n = 220,000) | Purified ALDH1A1, NADH fluorescence, propionaldehyde substrate;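 also: potency is read from the fitted curve at half-maximal effect; plate controls were no enzyme wells and a reference inhibitor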
# Target sequence (P00352 whole entry, looked up): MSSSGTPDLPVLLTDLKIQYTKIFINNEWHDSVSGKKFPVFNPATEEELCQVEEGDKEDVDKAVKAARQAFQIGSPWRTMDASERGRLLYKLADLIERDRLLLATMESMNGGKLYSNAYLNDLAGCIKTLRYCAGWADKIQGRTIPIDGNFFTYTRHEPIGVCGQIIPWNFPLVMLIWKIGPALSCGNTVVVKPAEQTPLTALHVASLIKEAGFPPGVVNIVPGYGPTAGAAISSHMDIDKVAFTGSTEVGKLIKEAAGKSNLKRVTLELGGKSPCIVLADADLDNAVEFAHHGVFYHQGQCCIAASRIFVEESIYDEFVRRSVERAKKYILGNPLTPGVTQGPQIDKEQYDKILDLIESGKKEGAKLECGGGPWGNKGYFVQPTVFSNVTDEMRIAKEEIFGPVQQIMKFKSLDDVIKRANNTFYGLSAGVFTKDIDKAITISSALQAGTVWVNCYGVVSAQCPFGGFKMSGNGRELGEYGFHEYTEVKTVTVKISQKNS
# HPGD block: blocks human HPGD enzyme activity | P15428 | purified HPGD, NADH fluorescence kinetic, PGE2 substrate | Potency, µM, without a hit: top-dose activity change, negative = inhibition, most hits filed as inhibitors | actives 4.3% (n = 150,000) | AID 894; also: potency is read from the fitted curve at half-maximal effect
#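 NADH formation kinetics: reaction with 30 uM PGE2 and 1 mM NAD+ (final), 20 nM enzyme, Tris-HCl pH 8 with Tween 20, after 15 min compound preincubation at room temperature. Fluorescence change, last versus first of five reads.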
# Starred values were filed as active, the others as inactive; ? = inconclusive; nt = no result given; [ ] = another dose, or the depositor's remark. Rows were chosen to be rich in hits. Some 10% of all compounds tested hit in one or more screens of this group. Unless noted, calls follow the shape of the dose curve; as a rule, active = well fitted inhibition curve with a large enough effect (not every such curve was filed as active); inconclusive = small, poorly fitted or top-dose-only effect, or another doubt; inactive = no such curve, though single readings can be large or run the other way. Unless noted, % is scaled to controls: 0 for no effect and ±100 for the full control effect.
SMILES,PNC assembly inh,KinaseGlo FLuc,Lamin A splicing,ALDH1A1 inh,HPGD block
CN(C)c1ccc(N=Cc2nc(-c3ccccc3)oc2OC(=O)c2cccc(Cl)c2)cc1,64.2,-4.6%,-9.0%,12.6µM*,?
Cc1nc2cnc(Oc3ccccc3)nc2n(C2CC2)c1=O,nt,nt,0.1%,?,nt
COc1ccccc1-n1cnnc1SCC(=O)Nc1cccnc1Cl,nt,-1.2%,?,25.1µM*,nt
O=C(OCC(=O)N1c2ccccc2Sc2ccccc21)c1ccc[n+]([O-])c1,nt,-4.5%,-1.5%[46 µM],23.8µM*,nt
COc1ccc(S(=O)(=O)NCC(c2ccco2)N2CCOCC2)cc1OC (stereo not drawn),nt,nt,-4.6%[46 µM],nt,nt
Cc1cc2c(cc1NC(=O)c1ccc(C(C)(C)C)cc1)n(C)c(=O)c(=O)n2C,nt,nt,0.5%[46 µM],nt,nt
S=C(NCc1ccccc1Cl)NC1CCCC1,-88.3*,1.4%,?,11.1%,-26.1%
Cc1cnc(CNc2ccnc(-c3cccc(NS(C)(=O)=O)c3)n2)cn1,nt,nt,-4.3%,8.9%,nt
CCN1CCN(C(=O)c2cnn(-c3ccc(F)cc3F)c2C2CCN(C(=O)OC(C)(C)C)CC2)CC1,nt,nt,17.6%[46 µM],nt,nt
O=C(c1ccc(-c2ccccc2)cc1)N1CCN(C(=O)c2ccco2)CC1,?,-2.7%,?,?,-12.0%
COc1ccccc1CN1CCC2(CC1)CCN(C(=O)c1cccn1C)CC2,nt,-2.0%,nt,-4.6%,-5.1%
O=C1N/C(=C\c2ccc(O)cc2)C(=O)c2ccccc21,32.0,12.6µM*,?,?,?
C/C(Cl)=C/CCl,nt,nt,nt,?,-6.9%
Cc1ccc(C(=O)O)cc1-c1ccc(C=C2C(=O)c3ccccc3C2=O)o1,nt,-2.0%,nt,5.01µM*,nt
S=C(NCCN1CCOCC1)N/N=C/c1c2ccccc2cc2ccccc12,-80.8*,-1.9%,-7.2%,-13.0%,-15.1%
CCCC(=O)Nc1nnc(-c2ccco2)s1,?,-2.2%,-5.6%,?,?
Cc1ccc(S(=O)(=O)N2CCCCC2)cc1NC(=O)CSc1nnc(N)s1,nt,-0.5%,?,-7.3%,nt
COc1ccc(-c2nc3cnc(OC)nc3n(-c3ccccc3)c2=O)cc1,nt,nt,1.4%,?,nt
Cc1ccc(S(=O)(=O)Oc2ccc(/C=C(/NC(=O)c3ccccc3)C(=O)NCCCC(=O)O)cc2)cc1,nt,-2.9%,nt,2.82µM*,nt
CCc1ccc(C(=O)CSc2nc3cc(S(=O)(=O)N4CCOCC4)ccc3n2CC)cc1,?,3.9%,?,28.2µM*,-23.4%
O=C(O)c1ccc(S(=O)(=O)N=Nc2c(O)[nH]c3ccccc23)cc1,nt,5.9%[7.66 µM],nt,?,?
Cc1ccc(C(C[N+](=O)[O-])Sc2ccc(N)cc2)cc1 (stereo not drawn),nt,nt,nt,3.98µM*,nt
O=C1OC(=O)c2c(Cl)c(Cl)c(Cl)c(Cl)c21,nt,nt,nt,?,-3.5%
Cc1nc2nc(-c3cccnc3)[nH]n2c(=O)c1C,-20.4,-8.9%,-1.2%,17.8µM*,-2.8%
C/C(Cn1cnc([N+](=O)[O-])n1)=N\NC(=O)c1ccc(Br)cc1,4.8,1.5%,2.1%,14.1µM*,-12.3%
SMILES,PNC assembly inh,KinaseGlo FLuc,Lamin A splicing,ALDH1A1 inh,HPGD block
COc1cc2c(cc1NC(=O)COC(=O)Cn1cnc3ccccc31)oc1ccccc12,?,0.6%,?,11.2µM*,?
Cc1nnc(SCC(=O)NCc2ccco2)n1-c1ccc(F)cc1,?,1.0%,-4.9%,25.1µM*,-7.7%
CCOC(=O)c1nn(-c2ccccc2C)c(=O)c(C#N)c1C,2.2,-2.0%,6.5%,4.2%,-1.8%
COc1ccc(Br)cc1CNC(=O)c1ccc2nc(C(C)C)oc2c1,nt,nt,31.8%[46 µM],nt,nt
CCc1ccc(C(=O)COC(=O)c2cccs2)cc1,-12.2,?,-0.3%,?,?
C=CCCCCCCCCCCCc1ccco1,nt,-0.2%,20.4%,?,0.794µM*
Cc1sc2ncn(CC(=O)NCc3ccccn3)c(=O)c2c1S(=O)(=O)N1CCOCC1,-100.0*,2.0%,5.3%,5.4%,-14.5%
COc1ccc(N=Cc2cc(Cc3ccccc3Cl)cc([N+](=O)[O-])c2O)cc1OC,nt,-1.2%,nt,7.08µM*,nt
c1ccc(Cn2nnc(-c3ccccc3)n2)cc1,-100.0*,-1.0%,-4.1%,10.5%,-19.1%
Cc1ccc(C)n1-c1ccc(C(=O)N/N=C/c2ccncc2)cc1,nt,-2.9%,1.8%[46 µM],17.8µM*,nt
